Some test systems named below: T-47D breast; BT-549 breast; MDA-MB-435 melanoma; SW-620 colon; MCF7 breast; HCT-116 colon; HCC-2998 colon; KM12 colon.
Holding throughout (test): NCI-60 one-dose screen, 48 h (100 = growth as untreated, 0 = no growth, -100 = all killed)
What all share (conditions): 10 µM unless noted

About 83,000 compounds went through this panel and 20% of them were active in at least one assay; those are over-represented in the sample as a whole.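 The endpoint reported here, percent growth, reads 100 for growth as untreated, 0 for no net growth and -100 for all cells dead.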 Unmarked numbers belong to inactive results. The source made the active and inactive calls. Rule for the calls: active = growth percent below 10; inactive = the rest.

Regarding `N#Cc1cccc(NC(=O)c2oc3ccccc3c2-c2cnn(-c3ccccc3)c2)c1`, the growth with T-47D breast is 49.6% [50 µM]; with BT-549 breast, 72.5% [50 µM]; in the test with MDA-MB-435 melanoma it was 97.9% [50 µM]; with SW-620 colon, 89% [50 µM]; in the test with MCF7 breast, 57.3% [50 µM]; in the test with HCT-116 colon, 70.9% [50 µM]. The growth with HCC-2998 colon was 71.1% [50 µM]; with KM12 colon, 81.5% [50 µM].
Regarding `CC(O)c1cnc(/C=C2\SC(=S)N(Cc3ccccc3)C2=O)s1` (stereo not given), the growth is 41.7% in the test on T-47D breast; 86.9% with BT-549 breast; 25.3% with MDA-MB-435 melanoma; 39.7% in the test on SW-620 colon; 27.4% with MCF7 breast; 20.2% in the test on HCT-116 colon. Further, the growth with HCC-2998 colon is 107%; in the test with KM12 colon it was 30.3%.
As for `COc1ccc(C2c3sc4c(F)cccc4c3Oc3nc[nH]c(=O)c32)cc1` (stereo not given), the growth with T-47D breast was 70.5%; in the test with BT-549 breast it was 84.6%; in the test with MDA-MB-435 melanoma it was 82.1%; with SW-620 colon it was 89.7%; in the test on MCF7 breast, 45.7%; with HCT-116 colon, 79.9%. Moreover, the growth with HCC-2998 colon is 91.7%; with KM12 colon, 81.7%.
For `CN1CCN(C(=O)OCc2ccc3c(Cl)cc(Cl)c(O)c3n2)CC1`, the growth in the test with T-47D breast was 58.6%; in the test on BT-549 breast, 87%; in the test with MDA-MB-435 melanoma it was 60.5%; in the test on SW-620 colon, 52.4%; in the test with MCF7 breast, 43.6%; in the test on HCT-116 colon, 32.9%. For the same compound, the growth in the test on HCC-2998 colon was 74.4%; in the test on KM12 colon, 48.7%.
For `C=CC(=O)NCc1ccc(Nc2nccc(-c3ccc(N4CCCC4)c(C#N)c3)n2)cc1`, the growth in the test on T-47D breast was 71%; in the test on BT-549 breast, -10.3% (active); with MDA-MB-435 melanoma, 10.1%; with SW-620 colon, 43.9%; in the test with MCF7 breast it was 14.3%; with HCT-116 colon, 22.2%. Moreover, the growth in the test on HCC-2998 colon was 71.3%; in the test with KM12 colon, 35.2%.
As to `Cc1nnc(NC(=O)c2nc(S(=O)(=O)Cc3ccc(F)cc3)ncc2Cl)s1`, the growth in the test on T-47D breast was 38.5%; in the test on BT-549 breast, 26.7%; in the test on MDA-MB-435 melanoma, 75.9%; with SW-620 colon, -59.8% (active); with MCF7 breast, 44.7%; in the test with HCT-116 colon, -0.743% (active). Also, the growth in the test on HCC-2998 colon was 99.1%; with KM12 colon it was 90.8%.
Take `C=C(C)[C@@H]1CC[C@]2(C(=O)NCC#CCN3CCN(C)CC3)CC[C@]3(C)[C@H](CC[C@@H]4[C@@](C)(CCC#N)[C@H](C(=C)C)CC[C@]43C)[C@@H]12`: the growth in the test with T-47D breast is 34.9%; with BT-549 breast it was 78.6%; in the test with MDA-MB-435 melanoma, 54.6%; in the test on SW-620 colon it was 45.5%; in the test on MCF7 breast, 50.5%; in the test on HCT-116 colon, 26.4%. Further, the growth was 25.2% with HCC-2998 colon and 45.9% with KM12 colon.
As for `CN[C@]12CC3(C=CC(=O)C=C3)O[C@@]1(Cc1ccc(OC)cc1)N(C)C(=O)N2`, the growth is 16.6% with T-47D breast; 41.5% in the test with BT-549 breast; 1.71% (active) with MDA-MB-435 melanoma; 11.1% in the test on SW-620 colon; 23.3% in the test with MCF7 breast; -35.2% (active) in the test on HCT-116 colon. In addition, the growth is 32.7% with HCC-2998 colon and 9.7% (active) in the test with KM12 colon.
Take `CC[C@]12C=CCN3CC[C@@]4(c5cc(NC(=O)CCC(=O)OCc6cn(Cc7ccc(F)cc7)nn6)c(OC)cc5N(C)[C@H]4[C@@](O)(C(=O)OC)[C@@H]1OC(C)=O)[C@@H]32`: the growth was 102% in the test on T-47D breast; 108% in the test on BT-549 breast; 101% in the test on MDA-MB-435 melanoma; 104% with SW-620 colon; 96.4% in the test with MCF7 breast; 96.3% with HCT-116 colon. For the same compound, the growth was 106% in the test on HCC-2998 colon and 103% in the test with KM12 colon.
`COc1ccc(C/C(C)=C(/c2ccc(OCCN3CCCCC3)cc2)c2ccc(OC(=O)NCc3ccccc3)cc2)cc1`: the growth with T-47D breast was -82.3% (active); in the test on BT-549 breast it was -76.4% (active); in the test on MDA-MB-435 melanoma it was -95.4% (active); with SW-620 colon, -83.5% (active); in the test with MCF7 breast, -84.6% (active); in the test with HCT-116 colon, -90.3% (active). The growth in the test on HCC-2998 colon is -92.5% (active); in the test with KM12 colon it was -81.2% (active).
`C1=C(N2CCCC2)CCC1`: the growth in the test on T-47D breast is 104%; with BT-549 breast, 113%; in the test with MDA-MB-435 melanoma, 95.1%; in the test with SW-620 colon it was 101%; in the test on MCF7 breast, 91%; in the test on HCT-116 colon it was 102%. In addition, the figures for the growth in the test with HCC-2998 colon and in the test on KM12 colon were 110% and 109%, respectively.
Regarding `Cc1nn(-c2ccccc2)c(Oc2ccccn2)c1-c1nc2ccccc2s1`, the growth in the test on T-47D breast is 88%; with BT-549 breast it was 95.4%; with MDA-MB-435 melanoma, 103%; with SW-620 colon, 105%; in the test on MCF7 breast, 84%; in the test with HCT-116 colon it was 91.5%. Moreover, the growth in the test on HCC-2998 colon is 103%; in the test on KM12 colon, 87.6%.
With `CC(=O)Nc1nc2ccc(NS(=O)(=O)c3cccc4c(N(C)C)cccc34)cc2[nH]1`, the growth in the test with T-47D breast is 74.3%; with BT-549 breast it was 61.3%; in the test on MDA-MB-435 melanoma, -28.6% (active); with SW-620 colon it was 38.7%; in the test on MCF7 breast, 22.4%; with HCT-116 colon it was 62.2%. Further, the growth in the test on HCC-2998 colon is 83.3%; in the test on KM12 colon, 55.1%.
As for `Cc1nc2sc(C(=O)Nc3cccc(Cl)c3C)c(N)c2cc1C(=O)c1ccccc1`, the growth in the test on T-47D breast is 36.8%; with BT-549 breast it was 7.58% (active); in the test on MDA-MB-435 melanoma it was -37.4% (active); in the test with SW-620 colon it was 27%; in the test on MCF7 breast, 11.1%; with HCT-116 colon, 13.1%. The growth in the test on HCC-2998 colon was 7.04% (active); with KM12 colon, 13%.
Consider `CC(C)N1CCN(Cc2ccc3c(NNC(=O)c4ccccc4)nc4cc(F)ccc4n23)CC1`, for which the growth with T-47D breast was 20.3%; in the test with BT-549 breast, 45.6%; in the test on MDA-MB-435 melanoma, 30.5%; with SW-620 colon, 24.9%; with MCF7 breast it was 9.7% (active); in the test on HCT-116 colon, 24.5%. Also, the results for the growth with HCC-2998 colon and with KM12 colon were 25% and 23.1%, respectively.

Source of the values: PubChem BioAssay (NCI).
